Measurements as given in PubChem BioAssay (EPA / NIEHS).
Activity calls are given as the source filed them. The calls were made as follows: active = hit-call score of the fitted dose curve at least 0.9, where 1 is the maximum; inactive = score below 0.9.

Tests used:
[1] = target: Transcription factor E2F1 (Homo sapiens) (UniProt Q01094); test: ATG_E2F_CIS: Attagene CIS-FACTORIAL HepG2 Assay for human E2F Transcription Factor 1 (AID 2282935); details: HepG2 Attagene cis-reporter, E2F reporter RNA transcripts; actives raise or lower the signal
Method in brief: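 Gain or loss of reporter transcript, fitted against DMSO, reflects E2F1-driven transcription. Transiently transfected HepG2 dosed 24 h before RNA isolation. Quantified by fluorescent RT-PCR products separated by capillary electrophoresis.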

[2] = ATG_E_Box_CIS: Attagene CIS-FACTORIAL HepG2 Assay for human Enhancer Box (E-box) (AID 2282936); details: HepG2 E-box cis-reporter transcription, actives raise or lower the signal
Method in brief: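 E-box-driven reporter transcripts measured in transiently transfected HepG2 after 24 h exposure: RNA reverse-transcribed, PCR-amplified, fluorescently labelled, digested and resolved by capillary electrophoresis. Gain or loss relative to DMSO.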

[3] = ATG_M_61_CIS: Attagene CIS-FACTORIAL HepG2 Assay for M61 Transcription Factor (Internal Marker) (AID 2282937); details: HepG2 Attagene CIS-FACTORIAL M61 internal marker reporter; actives raise or lower the signal
Method in brief: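 HepG2 cells transiently transfected with cis-element-driven multiple reporter transcription units, dosed for 24 h. Reporter mRNA measured by RT-PCR, 6-FAM primer-extension labelling, HpaI digestion and capillary electrophoresis; bidirectional fit versus DMSO baseline.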

[4] = ATG_EGR_CIS: Attagene CIS-FACTORIAL HepG2 Assay for human Early Growth Response 1 (EGR1) (AID 2282938); details: HepG2 Attagene CIS-FACTORIAL EGR reporter mRNA; actives raise or lower the signal
Method in brief: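 HepG2 cells transiently transfected with cis-promoter-driven multiplexed reporter transcription units; reporter mRNA measured 24 h after compound dosing by RT-PCR, 6-FAM primer extension, HpaI digestion and capillary electrophoresis. Bidirectional fit versus DMSO baseline.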

[5] = ATG_ERE_CIS: Attagene CIS-FACTORIAL HepG2 Assay for Estrogen Response Element (ERE) (AID 2282940); details: HepG2 ERE cis-reporter, Attagene RNA transcript; actives raise or lower the signal
Method in brief: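 After 24 h compound treatment, RNA from transfected HepG2 cells was reverse-transcribed, reporter cDNA PCR-amplified, FAM-labelled, HpaI-cut and resolved by capillary electrophoresis. ERE-driven cis reporter transcripts reflect endogenous factors; gain or loss scored against DMSO.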

[6] = ATG_Ets_CIS: Attagene CIS-FACTORIAL HepG2 Assay for human Erythroblast Transformation Specific (ETS) (AID 2282941); details: HepG2 ETS cis-reporter transcription, actives raise or lower the signal
Method in brief: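 Cis-regulated reporter mRNA induction in HepG2 (transient transfection), 24 h exposure, RT-PCR plus capillary electrophoresis detection; DMSO serves as negative control and baseline.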

[7] = target: Hepatocyte nuclear factor 3-beta (Homo sapiens) (UniProt Q9Y261); test: ATG_FoxA2_CIS: Attagene CIS-FACTORIAL HepG2 Assay for human Forkhead box A2 (FOXA2) (AID 2282942); details: HepG2 cis-reporter transcription factor activity, 24 h; actives raise or lower the signal
Method in brief: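 HepG2 cells transiently transfected with multiple cis-regulated reporter transcription units, dosed for 24 h. Reporter mRNA measured by RT-PCR, 6-FAM labelling, HpaI digestion and capillary electrophoresis; bidirectional fitting against DMSO baseline.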

[8] = ATG_FoxO_CIS: Attagene CIS-FACTORIAL HepG2 Assay for human Forkhead box O (FoxO) (AID 2282943); details: HepG2 Attagene cis-reporter, FoxO element, mRNA; actives raise or lower the signal
Method in brief: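 HepG2, transient MRTU transfection (cis element, endogenous TFs). Dose 24 h. TriZol RNA → oligo(dT) RT → PCR → 6-FAM primer extension → HpaI cut → CE. Gain/loss vs DMSO.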

[9] = ATG_GLI_CIS: Attagene CIS-FACTORIAL HepG2 Assay for human Zinc Finger Protein GLI1 (AID 2282945); details: HepG2, Attagene cis-factorial reporter mRNA, GLI element; actives raise or lower the signal
Method in brief: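 Bidirectional curve fits relative to DMSO, using reporter mRNA levels from RT-PCR plus capillary electrophoresis. Cells were HepG2 transiently carrying cis-regulated reporter constructs, harvested 24 h after dosing.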

[10] = ATG_GRE_CIS: Attagene CIS-FACTORIAL HepG2 Assay for human Glucocorticoid Response Elements (GRE) (AID 2282947); details: HepG2 GRE cis-reporter, Attagene multiplex mRNA; actives raise or lower the signal
Method in brief: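 Reporter transcripts read by RT-PCR with capillary electrophoresis fluorescence after a 24 h chemical exposure of HepG2 cells transiently transfected with multiple cis-element reporter units. Gain or loss fitted against DMSO.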

[11] = ATG_ISRE_CIS: Attagene CIS-FACTORIAL HepG2 Assay for human Interferon Regulatory Factor 1 (IRF1) binding to an Interferon-Stimulated Response Element (ISRE) (AID 2282948); details: HepG2 ISRE cis-reporter (Attagene), mRNA transcription readout; actives raise or lower the signal
Method in brief: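 Multiplexed mRNA reporter readout in human liver HepG2 cells: cis-element-driven reporters transfected, compound added for 24 h, transcripts amplified, fluorescently labelled and sized by capillary electrophoresis; curve fitting bidirectional against DMSO.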

[12] = ATG_M_32_CIS: Attagene CIS-FACTORIAL HepG2 Assay for M32 Transcription Factor (Internal Marker) (AID 2282949); details: HepG2 Attagene cis-factorial M32 reporter, mRNA; actives raise or lower the signal;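 also: background control marker of the multiplexed CIS panel rather than a real target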
Method in brief: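 HepG2 transfectants (cis-regulated reporter transcription units) dosed 24 h. Reporter mRNA by RT-PCR plus CE, analysed as gain or loss relative to DMSO.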

[13] = ATG_M_06_CIS: Attagene CIS-FACTORIAL HepG2 Assay for M06 Transcription Factor (Internal Marker) (AID 2282950); details: HepG2 Attagene CIS-FACTORIAL M06 internal marker reporter; actives raise or lower the signal
Method in brief: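 Serves as a background control readout. Transfected HepG2 exposed to compounds for 24 h, then reporter transcripts quantified by fluorescent RT-PCR and capillary electrophoresis. Both directions fitted against DMSO baseline.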

[14] = target: Hypoxia-inducible factor 1-alpha (Homo sapiens) (UniProt Q16665); test: ATG_HIF1a_CIS: Attagene CIS-FACTORIAL HepG2 Assay for human Hypoxia Inducible Factor 1 (HIF1A) (AID 2282951); details: HepG2 Attagene cis-factorial HIF1a reporter transcription; actives raise or lower the signal
Method in brief: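 HepG2 cells transiently transfected with multiplexed cis-promoter reporter units; reporter mRNA read 24 h after dosing by RT-PCR, 6-FAM primer-extension labelling, HpaI digestion and capillary electrophoresis. Bidirectional fit versus DMSO baseline.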

[15] = target: Hepatocyte nuclear factor 6 (Homo sapiens) (UniProt Q9UBC0); test: ATG_HNF6_CIS: Attagene CIS-FACTORIAL HepG2 Assay for human Hepatocyte Nuclear Factor 6 (HNF6) (AID 2282952); details: HepG2 Attagene cis-factorial HNF6 reporter transcription; actives raise or lower the signal
Method in brief: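 First, HepG2 cells were transfected with the multiplexed cis reporter library and dosed with chemical for 24 h. Next, RNA was reverse-transcribed, PCR-amplified and fluorescently labelled. Finally, HpaI-digested fragments were read by capillary electrophoresis.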

[16] = target: Heat shock factor protein 1 (Homo sapiens) (UniProt Q00613); test: ATG_HSE_CIS: Attagene CIS-FACTORIAL HepG2 Assay for human Heat Shock Transcription Factor 1 (HSE) (AID 2282953); details: HepG2 HSE cis-reporter, Attagene RNA transcription; actives raise or lower the signal
Method in brief: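 Endogenous transcription factor activity in transiently transfected HepG2, read as reporter mRNA by RT-PCR with fluorescent capillary electrophoresis after 24 h. Gain or loss of signal fitted versus DMSO baseline.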

[17] = ATG_MRE_CIS: Attagene CIS-FACTORIAL HepG2 Assay for human Metal Responsive Element (MRE) (AID 2282954); details: HepG2 MRE cis-reporter transcription, Attagene multiplex; actives raise or lower the signal
Method in brief: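 Endogenous MRE-dependent transcription read as reporter mRNA in transiently transfected human HepG2 cells at 24 h. RNA reverse-transcribed, PCR-amplified, labelled and resolved by capillary electrophoresis; gain or loss relative to DMSO.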

[18] = ATG_M_19_CIS: Attagene CIS-FACTORIAL HepG2 Assay for M19 Transcription Factor (Internal Marker) (AID 2282939); details: HepG2 Attagene CIS-FACTORIAL M19 internal marker reporter; actives raise or lower the signal
Method in brief: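 Internal marker readout, fitted in both directions against DMSO, from HepG2 cells carrying transfected cis-element reporter constructs; RT-PCR and capillary electrophoresis of reporter mRNA after 24 h exposure.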

[19] = ATG_GATA_CIS: Attagene CIS-FACTORIAL HepG2 Assay for human GATA Binding Protein (AID 2282944); details: HepG2 GATA cis-element reporter, Attagene multiplex mRNA; actives raise or lower the signal
Method in brief: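 Reporter transcripts from a GATA cis-regulated unit, among multiplexed reporters in transfected HepG2 cells, were measured by RT-PCR with capillary electrophoresis after 24 h dosing. Induction or loss scored relative to DMSO.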

[20] = target: Bile acid receptor (Homo sapiens) (UniProt Q96RI1); test: ATG_IR1_CIS: Attagene CIS-FACTORIAL HepG2 Assay for human Nuclear Receptor Subfamily 1 Group H Member 4 (NR1H4), IR1 submotif (AID 2282946); details: IR1 reporter transcription, actives raise or lower the signal
Method in brief: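 HepG2 cells transiently transfected with multiplexed cis-element reporter units read endogenous transcription factor activity. After 24 h compound exposure, reporter mRNA was quantified by RT-PCR, fluorescent labelling, HpaI digestion and capillary electrophoresis; bidirectional fitting versus DMSO baseline.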

Chain of Transcription factor E2F1 (Homo sapiens) (Q01094 whole entry, looked up): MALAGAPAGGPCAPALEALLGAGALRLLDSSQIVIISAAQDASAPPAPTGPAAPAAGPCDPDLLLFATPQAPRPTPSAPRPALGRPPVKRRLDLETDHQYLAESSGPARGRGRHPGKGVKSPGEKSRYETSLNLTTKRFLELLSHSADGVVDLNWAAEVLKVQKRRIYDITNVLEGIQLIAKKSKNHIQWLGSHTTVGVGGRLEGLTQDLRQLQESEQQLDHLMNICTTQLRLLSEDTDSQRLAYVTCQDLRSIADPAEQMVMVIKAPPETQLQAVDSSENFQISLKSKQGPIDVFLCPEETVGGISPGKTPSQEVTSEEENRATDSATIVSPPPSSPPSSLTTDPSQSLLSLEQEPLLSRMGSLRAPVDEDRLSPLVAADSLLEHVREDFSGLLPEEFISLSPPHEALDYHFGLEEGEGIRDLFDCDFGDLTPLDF
Chain of Heat shock factor protein 1 (Homo sapiens) (Q00613 whole entry, looked up): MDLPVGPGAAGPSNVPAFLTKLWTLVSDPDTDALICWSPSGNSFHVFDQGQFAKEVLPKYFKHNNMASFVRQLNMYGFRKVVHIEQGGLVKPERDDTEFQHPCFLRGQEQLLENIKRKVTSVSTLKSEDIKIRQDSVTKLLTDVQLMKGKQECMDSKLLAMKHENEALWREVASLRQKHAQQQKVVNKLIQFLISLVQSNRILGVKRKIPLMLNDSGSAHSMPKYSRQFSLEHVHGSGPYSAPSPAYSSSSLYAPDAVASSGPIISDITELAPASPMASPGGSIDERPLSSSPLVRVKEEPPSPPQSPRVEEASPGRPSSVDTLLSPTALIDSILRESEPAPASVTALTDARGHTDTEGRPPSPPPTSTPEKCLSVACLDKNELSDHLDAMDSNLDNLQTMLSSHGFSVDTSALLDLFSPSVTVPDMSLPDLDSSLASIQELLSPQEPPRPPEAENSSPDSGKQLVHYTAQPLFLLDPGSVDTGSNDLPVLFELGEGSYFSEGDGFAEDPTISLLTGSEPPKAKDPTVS
Chain of Hypoxia-inducible factor 1-alpha (Homo sapiens) (Q16665 whole entry, looked up): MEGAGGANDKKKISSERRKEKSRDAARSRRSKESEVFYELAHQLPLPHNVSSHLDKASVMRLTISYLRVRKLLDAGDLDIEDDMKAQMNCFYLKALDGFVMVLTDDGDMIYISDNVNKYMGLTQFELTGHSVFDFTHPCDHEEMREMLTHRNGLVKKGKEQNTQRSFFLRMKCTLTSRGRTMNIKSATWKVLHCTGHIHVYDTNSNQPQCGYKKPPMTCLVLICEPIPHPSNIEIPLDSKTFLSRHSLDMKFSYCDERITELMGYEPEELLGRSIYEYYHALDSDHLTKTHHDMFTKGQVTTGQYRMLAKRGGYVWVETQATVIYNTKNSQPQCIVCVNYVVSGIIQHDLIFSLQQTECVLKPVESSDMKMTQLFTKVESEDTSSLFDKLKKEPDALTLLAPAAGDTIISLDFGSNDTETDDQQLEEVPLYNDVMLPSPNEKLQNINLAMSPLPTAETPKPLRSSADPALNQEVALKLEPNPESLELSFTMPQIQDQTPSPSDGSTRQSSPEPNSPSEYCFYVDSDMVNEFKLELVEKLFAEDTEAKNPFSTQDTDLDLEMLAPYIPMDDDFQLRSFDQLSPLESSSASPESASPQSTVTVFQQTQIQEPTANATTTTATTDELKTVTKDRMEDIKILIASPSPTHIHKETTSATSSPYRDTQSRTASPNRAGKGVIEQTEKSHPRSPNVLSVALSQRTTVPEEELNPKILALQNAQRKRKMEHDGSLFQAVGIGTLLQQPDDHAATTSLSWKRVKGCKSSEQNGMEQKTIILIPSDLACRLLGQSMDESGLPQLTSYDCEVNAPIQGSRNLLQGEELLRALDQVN
Chain of Hepatocyte nuclear factor 6 (Homo sapiens) (Q9UBC0 whole entry, looked up, the tested form may be a part): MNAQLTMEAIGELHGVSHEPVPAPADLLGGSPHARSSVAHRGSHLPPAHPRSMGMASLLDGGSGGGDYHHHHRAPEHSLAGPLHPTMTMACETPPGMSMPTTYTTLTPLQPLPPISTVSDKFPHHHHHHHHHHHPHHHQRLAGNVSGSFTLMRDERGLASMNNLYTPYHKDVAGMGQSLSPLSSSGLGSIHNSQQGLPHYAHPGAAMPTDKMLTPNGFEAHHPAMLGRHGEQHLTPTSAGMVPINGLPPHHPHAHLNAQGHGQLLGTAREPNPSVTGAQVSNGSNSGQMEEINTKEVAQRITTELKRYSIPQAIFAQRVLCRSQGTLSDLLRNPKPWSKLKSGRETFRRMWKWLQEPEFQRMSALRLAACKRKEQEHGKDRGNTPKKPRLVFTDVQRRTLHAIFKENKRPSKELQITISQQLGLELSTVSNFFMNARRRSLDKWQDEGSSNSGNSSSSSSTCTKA
Chain of Hepatocyte nuclear factor 3-beta (Homo sapiens) (Q9Y261 whole entry, looked up): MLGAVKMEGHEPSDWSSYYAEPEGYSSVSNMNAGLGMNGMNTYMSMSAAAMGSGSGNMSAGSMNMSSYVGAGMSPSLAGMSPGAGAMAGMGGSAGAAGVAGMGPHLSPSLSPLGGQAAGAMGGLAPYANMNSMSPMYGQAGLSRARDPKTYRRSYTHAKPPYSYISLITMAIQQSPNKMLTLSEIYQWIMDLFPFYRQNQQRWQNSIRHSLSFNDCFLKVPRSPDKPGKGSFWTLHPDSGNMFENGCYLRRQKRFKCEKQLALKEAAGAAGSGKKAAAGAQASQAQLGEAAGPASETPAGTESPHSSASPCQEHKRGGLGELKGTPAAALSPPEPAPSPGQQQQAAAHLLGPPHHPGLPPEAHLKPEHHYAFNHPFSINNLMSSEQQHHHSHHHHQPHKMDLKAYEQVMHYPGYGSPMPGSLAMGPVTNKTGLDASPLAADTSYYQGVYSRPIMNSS
Chain of Bile acid receptor (Homo sapiens) (Q96RI1 whole entry, looked up): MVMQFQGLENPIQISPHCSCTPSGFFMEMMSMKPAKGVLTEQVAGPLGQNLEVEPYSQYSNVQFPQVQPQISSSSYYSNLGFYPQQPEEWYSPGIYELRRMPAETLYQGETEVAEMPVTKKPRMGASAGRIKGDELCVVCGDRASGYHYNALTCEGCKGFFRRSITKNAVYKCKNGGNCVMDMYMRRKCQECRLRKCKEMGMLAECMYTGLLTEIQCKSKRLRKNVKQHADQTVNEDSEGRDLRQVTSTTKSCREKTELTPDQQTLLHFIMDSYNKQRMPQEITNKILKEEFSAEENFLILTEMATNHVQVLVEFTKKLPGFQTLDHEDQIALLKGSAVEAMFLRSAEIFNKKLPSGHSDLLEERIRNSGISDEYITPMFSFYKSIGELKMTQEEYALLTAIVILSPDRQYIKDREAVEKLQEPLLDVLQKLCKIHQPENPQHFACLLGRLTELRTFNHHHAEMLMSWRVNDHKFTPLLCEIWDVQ

CC(C)N1C(=O)c2ccccc2NS1(=O)=O
outcome [1]: inactive | outcome [2]: inactive | outcome [3]: inactive | outcome [4]: inactive | outcome [5]: inactive | outcome [6]: inactive | outcome [7]: inactive | outcome [8]: inactive | outcome [9]: inactive | outcome [10]: inactive | outcome [11]: inactive | outcome [12]: inactive | outcome [13]: inactive | outcome [14]: inactive | outcome [15]: inactive | outcome [16]: inactive | outcome [17]: inactive

COc1cc(Cl)c(OC)cc1Cl
outcome [1]: inactive | outcome [2]: inactive | outcome [4]: inactive | outcome [18]: inactive | outcome [5]: inactive | outcome [6]: inactive | outcome [7]: inactive | outcome [8]: inactive | outcome [19]: inactive | outcome [9]: inactive | outcome [10]: inactive | outcome [11]: inactive | outcome [12]: inactive | outcome [13]: inactive | outcome [14]: inactive | outcome [15]: inactive | outcome [16]: inactive | outcome [17]: inactive

Nc1c(Cl)c(F)nc(OCC(=O)O)c1Cl
outcome [1]: inactive | outcome [2]: inactive | outcome [3]: inactive | outcome [4]: inactive | outcome [18]: inactive | outcome [5]: inactive | outcome [6]: inactive | outcome [7]: inactive | outcome [8]: inactive | outcome [9]: inactive | outcome [10]: inactive | outcome [11]: inactive | outcome [12]: inactive | outcome [13]: inactive | outcome [14]: inactive | outcome [15]: inactive | outcome [16]: inactive | outcome [17]: inactive

COc1ccc(-c2ccccc2)cc1NNC(=O)OC(C)C
outcome [1]: inactive | outcome [2]: inactive | outcome [3]: inactive | outcome [4]: inactive | outcome [5]: inactive | outcome [6]: inactive | outcome [7]: inactive | outcome [8]: inactive | outcome [9]: inactive | outcome [20]: inactive | AC50 [10]: 13.2 µM (active) | outcome [11]: inactive | outcome [12]: inactive | outcome [13]: inactive | AC50 [14]: 22.8 µM (active) | outcome [15]: inactive | AC50 [16]: 50 µM (active) | AC50 [17]: 22.7 µM (active)
